# In the library only some 4.3% were active in any assay of this set; here they are far more common.
# GRIN3A LBD mod = binders of NR3A ligand-binding domain, primary screen, biophysical, differential scanning fluorimetry, uHTS. Tm shift relative to glycine control, % at 25 µM. NR3A LBD differential scanning fluorimetry, Tm shift; 0% = protein alone, 100% = glycine-bound protein. 2.5% of 340,000 active. AID 1259313, 2017. Glutamate receptor ionotropic, NMDA 3A (GRIN3A) ligand-binding domain;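 active means melting temperature shift of at least 10% of the positive control shift, at one fixed dose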
# NALP1 inh = NALP1 inflammasome inhibitors in reconstituted yeast, colorimetric, S. cerevisiae, triplicate retest; S. cerevisiae NALP1/ASC/caspase-1 growth, X-gal OD620, 72 h; 0.61% of 280,000 active; inhibition, % at 10 µM; in the data active means inhibition mostly above about 24%, no sharp cut-off; inactive means mostly below about 32%
# Yeast superoxide = reduction of superoxide in aged yeast, primary screen, HTS; S. cerevisiae aged cells, superoxide DHE fluorescence; hits give low values; 0.18% of 330,000 active; superoxide response (% of plate mean), % at 10 µM;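 active means superoxide response under a set limit, about three screen SD below normal, cut at about 65% in these data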;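 further: yeast aged for seven days with compound at 30 °C before DHE staining; 100% = average MFI of all compound-treated wells on the plate with controls excluded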
# dFosB act = activators of delta FosB homodimer, primary screen, biochemical, fluorescence polarization, TAMRA-CDK5 oligo, single point; activation, % at 25 µM; 0.99% of 340,000 active; purified delta FosB; percent of positive-control signal above neutral wells; Protein FosB (Mus musculus), P13346;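 active means mean activation above about 17%, with every replicate also reaching it, limit read from the data, passing the limit was not always enough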
# UBC13 inh = UBC13 polyubiquitin chain formation inhibitors, primary screen, biochemical, TR-FRET, uHTS. 0.47% of 330,000 active. inhibition, % at 20 µM; in the data active means inhibition above about 45%, passing the limit was not always enough
# Target sequence (P61088 whole entry, looked up): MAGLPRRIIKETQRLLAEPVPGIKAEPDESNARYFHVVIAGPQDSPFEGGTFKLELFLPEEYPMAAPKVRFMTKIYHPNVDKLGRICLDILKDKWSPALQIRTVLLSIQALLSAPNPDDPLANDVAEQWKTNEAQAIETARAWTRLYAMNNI
# Casp3 counter = CASP3 inhibitor validation, counterassay for project on UBE2N polyubiquitination blockers, biochemical, one dose. shares compounds with UBC13 inh. Recombinant caspase-3, Caspase-Glo 3/7 luminescence, 60 min. inhibition, % at 20 µM. 4% of 1,400 active;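 active means mean inhibition across replicates above about 26%, limit read from the data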;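 further: plate controls were DMSO with caspase-3 for no effect and DMSO wells lacking enzyme for full effect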
# UBC13 conf = UBC13 polyubiquitination inhibitors, single-point retest, confirmation, biochemical, TR-FRET, single concentration | shares compounds with UBC13 inh | inhibition, % at 10 µM | 68% of 1,400 active | AID 488859, 2010; in the data active means inhibition above about 45%
# * marks the source's active call; other numbers are inactive results; ? = inconclusive; · = not tested or not shown.
SMILES,GRIN3A LBD mod,NALP1 inh,Yeast superoxide,dFosB act,UBC13 inh,Casp3 counter,UBC13 conf
Nc1nonc1C(=O)NCCNC(=O)c1ccc(Cl)cc1,1,2,99,-3,4,·,·
N#C[C@H]1C(O)C(O)c2ccccc2N1C(=O)c1ccccc1 (some centres not stated),0,·,82,2,58*,3,9
CCC(=O)NC(=S)NNC(=O)c1ccc([N+](=O)[O-])cc1,-1,8,95,1,68*,4,87*
CC(C(=O)OCC(=O)c1ccc(Br)cc1)N1C(=O)C2C3C=CC(C3)C2C1=O (configuration not stated),0,-5,109,-12,1,·,·
O=S(c1ccccc1O)S(=O)c1ccccc1O (configuration not stated),5,·,·,-12,·,·,·
Cc1ccc(S(=O)(=O)N2CCCCC2)cc1NC(=O)CCc1nc2ccccc2c(=O)[nH]1,-1,·,80,-5,-2,·,·
COc1ccc(N(CC(=O)Nc2ccccc2C(N)=O)S(=O)(=O)c2ccc(C)c([N+](=O)[O-])c2)cc1,0,-5,101,5,-12,·,·
COc1ccccc1NC(=O)c1cc(S(=O)(=O)N2CCC3(CC2)OCCO3)ccc1F,0,13,104,-3,56*,-4,40
Fc1cccc(-n2cc(-c3ccccc3)c3c(=S)nc[nH]c32)c1,-5,-7,112,-4,56*,0,?
COc1ccc2cc3cc(C(=O)Nc4ccccc4N4CCN(C)CC4)oc3nc2c1,1,-2,107,-9,68*,-1,36
CCN(C(=O)C(C)Sc1ccc(S(=O)(=O)N2CCOCC2)cn1)c1ccccc1 (configuration not stated),0,·,80,-12,-4,·,·
COc1ccc(CNC(=O)CSc2ncn[nH]2)cc1OC,-1,11,115,0,-1,·,·
O=C(CCCc1cccs1)Nc1nccs1,-1,-1,97,-4,-7,·,·
C/C(Cl)=C\Cn1c(O)c(N=NC(N)=S)c2ccccc21,-12,9,105,-12,84*,-4,102*
CC(C)[C@H]1C(=O)Nc2ccccc2N1C(=O)N[C@@H](Cc1ccccc1)C(=O)N[C@H](C(=O)O)c1ccccc1,-4,3,114,-5,-9,·,·
CC1CCN(S(=O)(=O)c2ccc(NC(=O)[C@@H]3CCCC[C@@H]3C(=O)O)cc2)CC1,0,1,105,0,0,·,·
c1ccc(C2(CN3CCNC[C@H]3Cc3cccc4ccccc34)CC2)cc1,-1,·,106,-3,59*,2,48*
CCN(CC)CCNC(=O)c1c(C)n(-c2ccccc2)c2cc(Br)c(OC)cc12,-2,4,101,26*,52*,-5,79*
COc1ccc(/C=C/C(=O)NC(=S)NCc2ccccc2)cc1OC,5,4,81,0,-6,·,·
CC(=O)c1cccc(Nc2ccc(-c3ccccc3F)nn2)c1,-12,2,100,-10,16,·,·
CC1CCCCC1NC(=O)CCn1ccc2cc(S(=O)(=O)N3CCCC3)ccc21 (configuration not stated),-1,1,89,-2,-8,·,·
CCC(C)NC(=O)CCSc1ccc(C)cc1 (configuration not stated),1,30,93,-8,7,·,·
CN(Cc1ccc(Cl)c(Cl)c1)C(=O)c1cccc(S(=O)(=O)N2CCN(Cc3ccccc3)CC2)c1,-5,·,97,-1,86*,2,104*
COc1ccccc1OCCNC(=O)c1cccc(S(=O)(=O)N2CCN(Cc3ccccc3)CC2)c1,-4,·,106,-6,70*,-3,56*
Cn1cncc1C#Cc1c(-c2ccc(S(C)(=O)=O)cc2)sc2ccccc12,-14,·,90,-12,69*,-5,50*
Oc1ccc(CN2CCN(Cc3ccccc3)CC2)c2cccnc12,-4,·,105,-8,66*,0,103*

# Screens: PubChem, several laboratories
